# Measurements taken from PubChem BioAssay AID651955 (The Scripps Research Institute Molecular Screening Center, 2012).
# The campaign covered roughly 2,400 compounds. About 40 (2%) were called active. Not all results are given here. A number with no mark means an inactive call. Rule as the data show it: active = activation above about 37%; inactive = the rest.
# Molecular target: Trace amine-associated receptor 1 (Homo sapiens) (UniProt Q96RJ0)
# Experiment: TAAR1 activation by candidate antagonists – cell-based, fluorescence, counter-screen for TAAR1 antagonist project (AID 651955);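 also: CHO cells stably expressing TAAR1 with calcium dye readout; 0% = DMSO vehicle and 100% = full agonist response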
# Conditions: hTAAR1 cell line, agonist mode, at 3 µM, active compounds read high
# Chain of Trace amine-associated receptor 1 (Homo sapiens) (Q96RJ0 whole entry, looked up): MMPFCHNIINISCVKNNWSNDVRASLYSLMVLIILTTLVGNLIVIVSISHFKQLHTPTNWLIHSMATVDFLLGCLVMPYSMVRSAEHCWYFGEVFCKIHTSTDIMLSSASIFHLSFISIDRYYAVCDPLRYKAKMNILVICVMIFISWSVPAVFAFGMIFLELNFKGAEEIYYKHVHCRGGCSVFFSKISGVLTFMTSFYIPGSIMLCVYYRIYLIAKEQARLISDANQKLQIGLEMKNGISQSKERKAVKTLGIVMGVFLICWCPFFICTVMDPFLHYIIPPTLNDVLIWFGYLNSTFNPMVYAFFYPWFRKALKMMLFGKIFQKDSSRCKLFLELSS
row,SMILES,activation
1,O=C(O)c1ccc(NC(=O)c2cn(-c3ccccc3)nc2-c2ccc(Cl)cc2)cc1,-1.05%
2,CSc1ncnc2c1ncn2CC(=O)C1CCC2C3CCC4=CC(=O)CCC4(C)C3CCC12C (configuration not stated),15.2%
3,NNC(=O)CNC(c1ccccc1)c1cc(Cl)ccc1NC(=O)c1ccccc1 (configuration not stated),8.83%
4,CC(=O)c1ccccc1OCc1ccc(C(=O)c2ccccc2)cc1,6.46%
5,CCN1CCc2c(C#N)c(NCc3ccccc3)nc(NCCO)c2C1,8.1%
6,CCOc1ccc(NC(=O)N2CC=C(n3c(=O)[nH]c4ccccc43)CC2)cc1,6.44%
7,Oc1ccc(/C=N/Nc2nc(-c3ccccc3F)nc3ccccc23)c(O)c1,9.34%
8,O=c1[nH]c(CSc2ncc(-c3ccc(F)cc3)n2Cc2ccco2)nc2ccccc12,17.5%
9,Cc1ccc(-n2c(C)cc(/C=N\NC(=O)CC(=O)NC(C)C)c2C)cc1,16.1%
10,O=C(COC(=O)CCCSc1nc2ccccc2[nH]1)Nc1ccc(Oc2ccccc2)cc1,9.65%
11,CC(=O)N1CCN(C(=O)c2cc(-c3ccc(Cl)s3)nc3ccccc23)CC1,13%
12,C=CCc1cc(S(=O)(=O)c2ccc(O)c(CC=C)c2)ccc1O,9.65%
13,O=C(NCCN1CCOCC1)c1ccccc1N1C(=O)[C@@H]2Cc3c([nH]c4ccccc34)C(c3cccc(Cl)c3)N2C1=O (some centres not stated),5.75%
14,Cc1ccccc1OCC(=O)Nc1ccc(N2CCN(C(=O)C(C)C)CC2)c(Cl)c1,10.6%
15,CC(=O)Nc1ccc(NC(=O)COC(=O)C2CCC(C(C)(C)C)CC2)cc1 (configuration not stated),23.7%
16,OC(c1ccccc1)(c1ccccc1)C1CCN(CCCOc2ccc(-c3ccsc3)cc2)CC1,33.1%
17,COc1ccc(-c2cc(C(=O)N(C)CC(=O)Nc3ccccc3Cl)c3ccccc3n2)cc1OC,6.79%
18,Cc1nc(N2CCN(c3ccccn3)CC2)c2c(C)c(C(=O)Nc3ccc(F)cc3)sc2n1,5.28%
19,CCOC(=O)C1C(c2ccc(OC)c(OC)c2)c2c([nH][nH]c2=O)CC1(C)O (configuration not stated),3.71%
20,O=C(NCc1ccc2c(c1)OCO2)c1c(-c2ccsc2)sc2ccccc12,-1.93%
21,COc1cc2ccccc2cc1C(=O)Nc1ccc(NC(=O)c2cccs2)cc1,7.6%

row,SMILES,activation
1,COc1ccc(CCNC(=O)c2ccc(CS(=O)(=O)c3ccc(Br)cc3)o2)cc1OC,12.3%
2,CCCCNc1c(-c2cccc(Sc3ccc(OC)cc3)c2)nc2ccccn12,6.5%
3,COc1ccc(N(CC(=O)N/N=C/c2cccs2)S(=O)(=O)c2ccc(OC)c(OC)c2)cc1,11.5%
4,O=C(N/N=C/c1ccc(Cl)c(Cl)c1)c1ccc2nc[nH]c2c1,13.9%
5,COC(=O)C1=C(C)N(Cc2ccc(F)cc2)C(=S)NC1c1cccc(Cl)c1 (configuration not stated),3.48%
6,O=S(=O)(c1cccs1)N1CCCc2nc(-c3ccc(Br)cc3)ccc21,0.43%
7,Cc1ccc(NC(=O)c2ccc(CSc3ncnc4nc[nH]c34)cc2)c(C)c1,3.79%
8,COc1ccc(NC(=O)C2CCCN(S(=O)(=O)c3cccc4cccnc34)C2)cc1OC (configuration not stated),5.06%
9,COC(=O)c1sccc1NC(=O)c1cc(OC)c(OC)c(OC)c1,6.39%
10,N#Cc1cccc(NC(=O)COC(=O)c2ccccc2C(=O)c2ccc(Cl)c([N+](=O)[O-])c2)c1,3.29%
11,Cc1ccc(SCc2c(C(=O)N/N=C/c3cccnc3)nnn2-c2nonc2N)cc1,17.1%
12,Cn1c2ccccc2c(=O)c2c(=O)n(Cc3ccco3)c(COc3ccccc3)nc21,39.4% (active)
13,C=CCC[C@H](Cc1ccc(F)cc1)C(=O)OC[C@H](C)NC(=O)[C@H](CC=C)CC(=O)N(CCO)Cc1ccccc1,6.83%
14,COC(=O)[C@@]1(Sc2ccc(C)cc2)CC(=O)N(c2cccc(SC)c2)[C@@H]1c1ccccc1,9.64%
15,COc1cc(/C=C2/C(=O)ON=C2C)ccc1OCc1ccccc1F,18.6%
16,O=C(Oc1ccc(-c2nnco2)cc1)c1ccc(F)c(S(=O)(=O)N2CCOCC2)c1,14.6%
17,O=C1c2ccccc2C(=O)N1CCC#Cc1ccc2cc(C3(O)CCCCC3)oc(=O)c2c1,10.5%
18,COc1ccc(-c2nn(-c3ccccc3)cc2C(=O)Nc2nccs2)cc1OC,7.13%
19,COc1ccc(CN(C)C(=O)c2cc(-c3ccc(C)cc3C)nc3ccccc23)c(OC)c1OC,12.2%
20,CCC(=O)Oc1cccc(C(=O)Nc2ccc(-c3nnc(-c4ccco4)o3)cc2)c1,3.83%
21,COc1ccc(C(=O)Oc2ccc(-c3nnco3)cc2)cc1S(=O)(=O)N1CCOCC1,11%

row,SMILES,activation
1,CC(C)(C)OC(=O)NCCCCCNC(=O)c1nc[nH]c1C(=O)NCc1ccccc1,7.66%
2,COc1ccc2[nH]c(=O)c(CN(Cc3cccnc3)S(=O)(=O)c3ccccc3F)cc2c1,12.6%
3,O=C(NCCN1CCOCC1)c1ccc(/C=C2\Sc3ccccc3N(Cc3ccc(F)cc3)C2=O)cc1,12.4%
4,COc1cc(OC)cc(C(=O)OCC(=O)Nc2sccc2C(N)=O)c1,16.7%
5,Cc1ccc2cccc(OCCCOc3ccccc3CO)c2n1,11.3%
6,Cc1ccc2c(c1)N(CC(=O)NCCc1ccc(Cl)cc1)C(=O)c1cccnc1O2,5.11%
7,CC/C(=N/Nc1ccccc1)c1cnnc(SC)n1,-4.06%
8,COc1ccc(CC(=O)Nc2c(C(N)=O)oc3ccccc23)cc1,6.71%
9,Cc1cccc(C)c1NC(=O)CNC(=O)C1CCCC1,6.49%
10,COc1ccc(CCNC(=O)C(=O)NCC2OCCN2S(=O)(=O)c2ccc(OC)c(C)c2)cc1 (configuration not stated),5.42%
11,CSC(=S)N/N=C/c1c[nH]c2ccccc12,12%
12,COc1ccc(CCNC2=C(Cl)C(=O)N(Cc3ccccc3)C2=O)cc1OC,7.18%
13,O=C(COC(=O)c1ccccc1SCC(=O)N1CCCC1)Nc1ccccc1OC(F)F,7.54%
14,C=CCC[C@@H](Cc1ccc(F)cc1)C(=O)O[C@H](CNC(=O)[C@H](CC=C)CC(=O)N(CCO)Cc1ccccc1)c1ccccc1,2.53%
15,Cc1cccc(NC(=O)c2nc[nH]c2C(=O)NCC(=O)OCc2ccccc2)c1,3.94%
16,COc1ccc(C2=NOC(Cn3nc(C(=O)NCc4ccc5c(c4)OCO5)cc3-c3ccccc3)C2)cc1 (configuration not stated),6.17%
17,C/C(=N\Nc1ncc(Cl)cc1Cl)c1ccc(S(=O)(=O)NCc2ccco2)cc1,-4.54%
18,O=C(Nc1ccc(-c2nnc(-c3ccccc3)o2)cc1)c1ccc(Br)o1,-1.1%
19,COc1cc(SC#N)ccc1N=Cc1c(C)[nH]n(-c2ccc(C)cc2)c1=O,1.06%
20,O=C(CN1CCCSc2ccccc21)N1CCN(S(=O)(=O)c2cccc(F)c2)CC1,6.06%
